From PubChem
Hits are enriched below; roughly 3.2% of the tested compounds scored in any of these assays.
PGC1a acetyl inh: PGC1a acetylation modulation, inhibitor mode; 350,000 compounds, 0.17% hits; inhibition, % at 15.6 µM; AID 651687; U2OS PGC1a acetylation, AlphaScreen anti-acetyl-lysine; with virally co-expressed GCN5 acetyltransferase;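 active = every replicate shows inhibition of at least 40%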
GSIS activator: primary screen for activators of insulin secretion dependent on glucose, INS-1E cells, GLuc reporter luminescence; activation, % at 16.6 µM; INS-1E GLuc reporter insulin secretion, 2-3 h; 370,000 compounds, 0.61% hits; AID 743287;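 active = lowest replicate activation of at least 40%, so every replicate reaches that level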
CaV13 FRET inh: Primary screen for inhibitors of IQ motif and Ca2+-dependent inactivation inhibitor domain binding in CACNA1D, Förster resonance energy transfer in living cells, …; inhibition, % at 12.3 µM; 340,000 compounds, 0.098% hits; AID 743397; HEK cells, CFP/YFP FRET ICDI-IQ, plate reader, 10 min; percent FRET-ratio fall versus neutral wells;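 active = mean replicate inhibition of at least 30% and at least 1% of replicates passing that level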
rRNA inh HTS: inhibitors of bacterial rRNA selective over humanized ribosomes | E. coli WT GFP vs humanized-ribosome RFP mutants, fluorescence, 24 h; hits give low values; DMSO median 0, no signal -100 | GFP signal change (wild-type ribosome), % (test concentration not listed) | 350,000 compounds, 1.6% hits;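 active = significant combined selectivity score with lowered wild-type GFP, culture density cut under 30%, mutant RFP and density less affected; inactive = any of these conditions unmet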
ERAP1 inh: inhibitors of human ERAP1 aminopeptidase; recombinant ERAP1, Leu-AMC fluorescence, 60 min; AID 652197; Q9NZ08; inhibition, % at 10.7 µM; 340,000 compounds, 0.15% hits;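 active = mean replicate inhibition of at least 30%, or all replicates individually reaching that 30% level; inactive = mean below 30% and not every replicate reaching it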
DENV2 CPE: inhibitors of DENV2 cytopathic effect; AID 651640; CPE inhibition, % at 9.99 µM; DENV2-infected cells, cytopathic effect rescue, plate reader; 350,000 compounds, 1.7% hits; in the data active = CPE inhibition above about 20%, passing the limit was not always enough; tested in BHK-21 cells
Numbers stand for hits.

For C[C@H](CO)N1C[C@H](C)[C@H](CN(C)C)Oc2cc(C#Cc3ccncc3)ccc2S1(=O)=O the results were PGC1a acetyl inh inactive, GSIS activator inactive, rRNA inh HTS inactive, ERAP1 inh inactive and DENV2 CPE inconclusive.
Screening COc1ccc(CN2CC3(CCN(C(=O)C4CCC4)CC3)c3c(n(C)c4cc(OC)ccc34)[C@H]2CO)cc1 returned GSIS activator inactive and rRNA inh HTS inactive.
`COc1ccc(OC)c(-c2cc(C(=O)NC3CCCC3)c3ccccc3n2)c1` gave GSIS activator inactive, CaV13 FRET inh inactive, rRNA inh HTS inactive, ERAP1 inh inactive and DENV2 CPE 36.
Screening Cc1noc(NS(=O)(=O)c2ccc(N/C=C\C(=O)c3cccc4ccccc34)cc2)c1C returned PGC1a acetyl inh inactive, GSIS activator inactive, CaV13 FRET inh inactive, rRNA inh HTS -21, ERAP1 inh inactive and DENV2 CPE inactive.
Screening C[C@H](CO)N1C[C@H](C)[C@H](CN(C)C(=O)Nc2ccc3c(c2)OCO3)Oc2ccc(NC(=O)CCCCCC(=O)Nc3ccccc3N)cc2C1=O returned PGC1a acetyl inh inactive, GSIS activator inactive, rRNA inh HTS inactive, ERAP1 inh inactive and DENV2 CPE 48.0.
Screening C[C@H]1CN([C@@H](C)CO)C(=O)c2ccccc2-c2ccccc2CO[C@H]1CN(C)Cc1ccccc1C(F)(F)F returned PGC1a acetyl inh inactive, GSIS activator inactive, rRNA inh HTS inactive, ERAP1 inh inactive and DENV2 CPE 21.
`CCOCCCNC(=O)C(c1ccc(C)cc1)N(Cc1cccs1)C(=O)c1ccccn1` (stereo not given) gave PGC1a acetyl inh inactive, GSIS activator inactive, CaV13 FRET inh inactive, rRNA inh HTS inactive, ERAP1 inh inactive and DENV2 CPE inactive.
CCCNC(=O)C[C@H]1CC[C@@H]2[C@@H](COc3ccc(NC(=O)c4ccc(Cl)cc4)cc3C(=O)N2C)O1 was read as PGC1a acetyl inh inactive, GSIS activator inactive, rRNA inh HTS inactive, ERAP1 inh inactive and DENV2 CPE inactive.
`CCNC(=O)C[C@@H]1CC[C@@H]2[C@H](COC[C@@H](O)CN2C(=O)Nc2ccc3c(c2)OCO3)O1` gave PGC1a acetyl inh inactive, GSIS activator inactive, rRNA inh HTS inactive, ERAP1 inh inactive and DENV2 CPE inactive.
COc1cc(SC)ccc1C(=O)NC1CCCCC1 was read as PGC1a acetyl inh inactive and CaV13 FRET inh inactive.
For COC(=O)c1cc(NC(=O)c2cccc([N+](=O)[O-])c2C)ccc1Cl the results were PGC1a acetyl inh inactive, GSIS activator inactive, CaV13 FRET inh inactive, rRNA inh HTS -25.2, ERAP1 inh inactive and DENV2 CPE inactive.
For COc1ccc(CONc2ncnc3nonc23)cc1[N+](=O)[O-] the results were GSIS activator inactive, CaV13 FRET inh inactive, rRNA inh HTS -25.4, ERAP1 inh inactive and DENV2 CPE inactive.
Screening CCCc1nc2ccccc2n1Cc1ccccc1OC returned PGC1a acetyl inh inactive, GSIS activator inactive, CaV13 FRET inh inactive, rRNA inh HTS -45.5, ERAP1 inh inactive and DENV2 CPE inactive.
`Cc1nc2ccccc2c(=O)n1/N=C/c1ccc(N(C)C)cc1` gave PGC1a acetyl inh inactive, GSIS activator 67 and CaV13 FRET inh inactive.
Screening CCOC(=O)C1=CC[C@@H](c2ccc(OC)cc2)[C@@H]1C(=O)c1ccccc1 returned PGC1a acetyl inh inactive, ERAP1 inh inactive and DENV2 CPE inactive.
Screening O=C(CCN1CCCCC1)NCC[C@@H]1CC[C@H](NC(=O)C2CCCCC2)[C@@H](CO)O1 returned PGC1a acetyl inh inactive, GSIS activator inactive, rRNA inh HTS inactive, ERAP1 inh inactive and DENV2 CPE inactive.
`C[C@@H](NC(=O)C[C@H]1CC[C@H]2[C@@H](COC[C@H](O)CN2C(=O)Nc2ccccc2)O1)c1ccccc1` gave PGC1a acetyl inh inactive, GSIS activator inactive, rRNA inh HTS inactive, ERAP1 inh inactive and DENV2 CPE 50.
CCCNC(=O)N(C)C[C@@H]1Oc2ncc(C#CC3CCCCC3)cc2C(=O)N([C@H](C)CO)C[C@@H]1C was read as PGC1a acetyl inh inactive, GSIS activator inactive, rRNA inh HTS inactive, ERAP1 inh inactive and DENV2 CPE inactive.
